# Values joined by “and” are separate entries in the source; they are usually repeats but may differ in a detail not shown here. Equal entries are not always repeated. The whole screen tested about 38,000 compounds, of which about 1,200 (3.2%) showed an effect of 50% or more. The median lay at about -58%. For the sample, strong results were picked, then their nearest neighbours and some compounds at random.
# System: Plasmodium falciparum
# Assay: Calibr Malaria Delayed Death Assay SOP
# Format: functional, organism-based
# Set-up: scale not given: in the data most compounds retested in dose-response had high values
# Conditions: concentration 4.99e-06 (unit not given; other assays of the set use mol/L)
Structure (SMILES),Percent Effect [%],Percent Effect (4.99 µM)
CN(C(=O)Nc1nncs1)C1CCN(c2ccccc2Cl)C1=O (stereo not given),-21.66,–
O=C(O)C(F)(F)F.c1cnc(N2CCCC3(CCN(CC4CCC4)C3)C2)nc1 (stereo not given),51.49,–
Cc1cc(C(=O)NCc2cccnc2N2CCCC(O)C2)c(C)o1 (stereo not given),-87.63,–
COc1cccc(CN(C)Cn2nc(C(C)(C)C)ccc2=O)c1,-38.19,–
Cc1cnc(NC(=O)C(C)Oc2ccc3c(c2)OCO3)s1 (stereo not given),-125.5,–
Cc1nc(CC(=O)N2CCCC(n3ccnc3C(C)C)C2)cs1 (stereo not given),-131,–
CN(C)C(=O)CN1CCOCC2(CCN(c3ncc(F)cn3)CC2)C1.O=C(O)C(F)(F)F,-87.82,–
O=C(Cc1ccccc1)C1CCCN(Cc2cncn2C2CCCC2)C1 (stereo not given),56.54,–
CN(CCc1ccccn1)C(=O)C(O)c1ccc(Br)cc1 (stereo not given),-90,–
CC1(c2ccccc2)CCCN(C(=O)c2ccn3nnnc3c2)C1 (stereo not given),-91.8,–
O=C(O)C(F)(F)F.O=C(O)C(F)(F)F.O=C1N(Cc2cccnc2)CCC12CCCN(c1ncccn1)C2 (stereo not given),-131.5,–
Cn1cc(CN2CCC3(CCCN(Cc4ccccn4)C3)CC2)cn1,-52.6,–
CCN(Cc1cccc2c1OCO2)C(=O)NC1CC1,-37.14,–
Cc1ccc(N(CCC#N)C(=O)CCc2cscn2)cc1C,-62.62,–
O=C(O)C(F)(F)F.O=C(O)C(F)(F)F.O=C(O)C(F)(F)F.c1ccc(CN2CCC3(CC2)CCN(Cc2cccs2)C3)nc1,53.66,–
CC(=O)N1CCN(C(=O)Nc2ccc(Cl)cc2)[C@H]2CS(=O)(=O)C[C@H]21,-18.79,–
COCCn1cncc1CN1CCCC(C)(c2ccccc2)C1 (stereo not given),61.23,–
Cc1cc(N(C)CCCn2cccn2)nc(N)n1,23.74,–
Cl.Cl.Cn1cnc2c(N3CCCC3)nc(C3CCNCC3)cc21,-34.14,–
CC(NC(=O)C1CN(c2ncnc3c2nnn3C)C1)c1ccccc1 (stereo not given),-135.3,–
CCN1CCO[C@@H]2CN(C(=O)NCc3ccccc3)CC[C@@H]2C1,-134.2,–
O=C(N1CCCC1)N1CCN(Cc2cccnc2)c2ncccc2C1.O=C(O)C(F)(F)F.O=C(O)C(F)(F)F,-47.54,–
Cc1noc(C)c1CN1CC[C@H]2OCC[C@@]2(C(=O)N2CCOCC2)C1.O=C(O)C(F)(F)F,-52.8,–

Structure (SMILES),Percent Effect [%],Percent Effect (4.99 µM)
O=C(O)C(F)(F)F.c1cnc(N2C[C@H]3CCN(CC4CC4)C[C@H]3C2)cn1,16.16,–
O=C(CCc1ccco1)N1CCCN(Cc2cscn2)CC1,-137.4,–
Cc1cnc(N2C[C@H]3CCN(CC4CC4)C[C@H]3C2)nc1.O=C(O)C(F)(F)F,63.65,–
CS(=O)(=O)N1CCC2(CCN(C(=O)c3cccnc3)CC2)C1.O=C(O)C(F)(F)F,-35.24,–
COc1ccc(F)c(-c2cc(C)nc(N)n2)c1,-22.79,–
CC(C)Cc1noc(C2CCCN(C(=O)CCc3cnn(C)c3)C2)n1 (stereo not given),-27.67,–
CC1(c2ccccc2)CCCN(Cc2cncn2C2CC2)C1 (stereo not given),67,–
O=S(=O)(C1CC1)N1CCC2(CCCN(Cc3ccccn3)C2)CC1,-27.08,–
O=C(O)C(F)(F)F.O=C(O)C(F)(F)F.c1cnc(N2CCOCC3(CCCN(CC4CCOCC4)C3)C2)nc1 (stereo not given),-11.39,–
O=C(O)C(F)(F)F.O=C(O)C(F)(F)F.c1cnc(N2CCC3(CCN(CC4CCCC4)CC3)C2)nc1,42.2,–
O=C(c1cccc(F)c1)N1CC[C@@H]2CN(c3ncccn3)CCO[C@@H]2C1,-63.21,–
Cc1cc(NC(=O)CN2CCCCC2Cn2nc(C)nc2C)on1 (stereo not given),-33.53,–
O=C(O)C(F)(F)F.O=C(O)C(F)(F)F.O=C(O)C(F)(F)F.O=C(O)C(F)(F)F.c1ccc(CN2CCC3(CC2)CCN(Cc2cccnc2)C3)nc1,17.02,–
O=C(C1CCCN(Cc2ccccc2)C1)N1CCc2sccc2C1 (stereo not given),11.44,–
Cn1ncc2c(N[C@@H]3C[C@@H]4CC[C@H]3C4)nc(-c3ccncc3)nc21,-96.32,–
Cc1ccc(-c2nc(CCNC(=O)C3CC(=O)N(C)C3)cs2)cc1 (stereo not given),-66.89,–
COCCN1CCCC12CCN(Cc1cncn1C)CC2.O=C(O)C(F)(F)F.O=C(O)C(F)(F)F,-15.64,–
CCCN(CCn1c(=O)oc2ccccc21)CC1CC1,13.79,–
Cn1cnc2c(N3CCCC3)nc(C3CCN(CC4CC4)CC3)cc21.O=C(O)C(F)(F)F.O=C(O)C(F)(F)F,68.79,–
Cc1nc(-c2cccc(C(=O)O)c2)c[nH]1,-344.9,–
COC[C@@]12CCC[C@@H]1CN(C(=O)CN(C)C)C2.O=C(O)C(F)(F)F,-5.547,–
CCNC(=O)c1c2c(N3CCN(C)CC3)ncnc2n2ccccc12,-74.14,–
O=C(O)C(F)(F)F.c1cnc(N2CCC3(CCN(CC4CCOC4)CC3)C2)nc1 (stereo not given),-17.94,–

Structure (SMILES),Percent Effect [%],Percent Effect (4.99 µM)
COc1ccccc1OCCN(C)c1cc(C)nc(N)n1,69.29,–
COc1cc(N2C[C@@H]3COC[C@@H](Cc4nc(C)no4)[C@@H]3C2)ncn1,-87.35,–
COC[C@@]12CCO[C@@H]1CCN(C(=O)Cc1cccc(F)c1)C2,-44.15,–
Cc1cnc(N2C[C@H]3CCN(CC4CC4)C[C@@H]3C2)nc1.O=C(O)C(F)(F)F,37.51,–
CCN(CC)C(=O)CSc1nc2c(cnn2CCO)c(=O)[nH]1,-60.63,–
O=S(=O)(NCC(O)c1ccc2c(c1)CCO2)c1ccccc1F (stereo not given),-109.3,–
Cc1cc(N(C)CC2COc3ccccc3O2)nc(N)n1 (stereo not given),46.69,–
Cc1ccc(C(=O)N2C[C@@H]3CCCO[C@@H]3[C@H](N(C)Cc3ccco3)C2)o1.O=C(O)C(F)(F)F,-32.67,–
O=C(O)C(F)(F)F.O=C(O)C(F)(F)F.c1cnc(N2CCC3(CCN(CC4CCOCC4)CC3)C2)nc1,-33.73,–
O=C(O)C(F)(F)F.c1cnc(N2CCCC3(CCN(CC4CCOC4)CC3)C2)nc1 (stereo not given),55.15,–
Cc1noc(C)c1CN1C[C@@H]2COC[C@]2(COc2ccc(C#N)cn2)C1,-26.6,–
CC1(c2ccccc2)CCC(=O)N(CCN2CCOCC2)C1 (stereo not given),-51.4,–
O=C(O)C(F)(F)F.O=C(O)C(F)(F)F.O=S(=O)(C1CC1)N1CCC2(CCCN(Cc3ccccn3)C2)C1 (stereo not given),8.867,–
CCCc1cc(=O)[nH]c(SCc2ccccn2)n1,-130.6,–
Cc1cc2c(c(-c3cncc(C(=O)N4CCCC4)n3)c1)OC(CN)C2 (stereo not given),3.853,–
O=C(O)C(F)(F)F.O=C(O)C(F)(F)F.c1cc2nc(C3CCN(CC4CC4)CC3)nn2cc1N1CCCC1,-27.34,–
O=S(=O)(c1ccc(F)cc1F)N1CCCCC1c1nnc2n1CCCC2 (stereo not given),-68.7,–
CC(C)OCCCNC(=O)CN1C=Nc2ccccc2S1(=O)=O,-92.03,–
O=C(O)C(F)(F)F.c1cnc(N2CCC3(CN(CC4CCOC4)C3)C2)nc1 (stereo not given),-18.8,–
COc1cccc2ccn(CC(=O)NC(C)C)c12,-78.35,–
O=C(Cn1nc(N2CCOCC2)ccc1=O)Nc1nccs1,-91.76,–
O=C(C1CCCN(Cc2cccnc2)C1)N1CCc2sccc2C1 (stereo not given),-120.1,–
O=C(O)C(F)(F)F.O=C(O)C(F)(F)F.c1ccc(CN2CCCC3(CCN(CC4CCCO4)CC3)C2)nc1 (stereo not given),10.98,–

Structure (SMILES),Percent Effect [%],Percent Effect (4.99 µM)
O=C(O)C(F)(F)F.O=C(O)C(F)(F)F.c1ccc(CN2CCC3(CC2)CCN(c2ccccn2)C3)nc1,-1.583,–
O=C(O)C(F)(F)F.c1cnc(N2CCCC3(COCCN(CC4CC4)C3)C2)nc1 (stereo not given),37.44,–
CC(=O)c1cccc(-c2c[nH]c(C)n2)c1,-59.83,–
O=C(O)C(F)(F)F.O=C(O)C(F)(F)F.c1cncc(OC[C@]23COC[C@H]2CN(C2CCOCC2)C3)c1,-14.64,–
Cn1cc(C2CCCN2CCc2nc3ccccc3c(=O)[nH]2)cn1 (stereo not given),-41.09,–
CC(C)NC(=O)N1CCC2(CC(=O)N(c3cccc(F)c3)C2)C1 (stereo not given),-10.77,–
CSCCC(=O)NCc1cc2n(n1)CCCN(C1CCCCC1)C2,-96.84,–
COCCn1cncc1CN1CCC(C(C)=O)(c2ccccc2)CC1,-24.83,–
COc1ncc(CN2CCC3(CCCN(CC4CCCCC4)C3)C2)cn1 (stereo not given),-65.28,–
O=C(O)C(F)(F)F.O=C(O)C(F)(F)F.c1cnc(N2CCCC3(CCN(CC4CC4)C3)C2)nc1 (stereo not given),59.09,–
Cc1cc2c(c(-c3c[nH]c(C)n3)c1)OC(CN)C2 (stereo not given),79.27,–
CS(=O)(=O)c1cncnc1C1CCCNC1.Cl (stereo not given),-139,–
Cc1cccc(N2CCC3(CCN(Cc4ccccn4)CC3)CC2)n1.O=C(O)C(F)(F)F.O=C(O)C(F)(F)F,62.64,–
COc1ccc(OCCN(C)CCCn2cnc3c(N)ncnc32)cc1,-97.62,–
CCCNCc1ncc(C)c(OC)c1C,-91.87,–
CCC(=O)NC(c1ccc(C)cc1)c1cccc(S(C)(=O)=O)c1 (stereo not given),-119.8,–
Cc1ccc(N2CCC3(CCN(Cc4ccccn4)CC3)CC2)nn1,-24.83,–
O=C(CCCc1ccc(Cl)cc1)N1CCC(c2nnc[nH]2)CC1,-167.6,–
CCc1nccn1C1CCCN(C(=O)c2cncn2-c2ccccc2)C1 (stereo not given),–,-131.8% and -127.1%
COc1ccc(OCCN(C)c2cc(C)nc(N)n2)cc1,62.66,–
CC1(c2ccccc2)CCCN(Cc2cncn2C2CCCC2)C1 (stereo not given),90.6,–

# From ChEMBL document CHEMBL3988442, “University of Dundee, Small-Polar-MMV Screening Library” (2021)
